Source: PubChem (National Center for Advancing Translational Sciences (NCATS))
An excerpt weighted towards active compounds, which were near 0.63% of everything screened.
TSHR antagonist – antagonists of human thyroid stimulating hormone receptor. hit rate 0.2% among 330,000. P16473. TSHR-expressing cells, TSH-stimulated cAMP HTRF, 2 h; hits give low values. activity change, negative = inhibition, % at 11.5 µM;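 active means activity change below a set negative limit, meaning inhibition stronger than a set level, cut at about -70% in these data; inconclusive means activity change between two set negative limits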; further: on the % scale 0 is the no-effect control and ±100 the full control effect
Target sequence (P16473 whole entry, looked up): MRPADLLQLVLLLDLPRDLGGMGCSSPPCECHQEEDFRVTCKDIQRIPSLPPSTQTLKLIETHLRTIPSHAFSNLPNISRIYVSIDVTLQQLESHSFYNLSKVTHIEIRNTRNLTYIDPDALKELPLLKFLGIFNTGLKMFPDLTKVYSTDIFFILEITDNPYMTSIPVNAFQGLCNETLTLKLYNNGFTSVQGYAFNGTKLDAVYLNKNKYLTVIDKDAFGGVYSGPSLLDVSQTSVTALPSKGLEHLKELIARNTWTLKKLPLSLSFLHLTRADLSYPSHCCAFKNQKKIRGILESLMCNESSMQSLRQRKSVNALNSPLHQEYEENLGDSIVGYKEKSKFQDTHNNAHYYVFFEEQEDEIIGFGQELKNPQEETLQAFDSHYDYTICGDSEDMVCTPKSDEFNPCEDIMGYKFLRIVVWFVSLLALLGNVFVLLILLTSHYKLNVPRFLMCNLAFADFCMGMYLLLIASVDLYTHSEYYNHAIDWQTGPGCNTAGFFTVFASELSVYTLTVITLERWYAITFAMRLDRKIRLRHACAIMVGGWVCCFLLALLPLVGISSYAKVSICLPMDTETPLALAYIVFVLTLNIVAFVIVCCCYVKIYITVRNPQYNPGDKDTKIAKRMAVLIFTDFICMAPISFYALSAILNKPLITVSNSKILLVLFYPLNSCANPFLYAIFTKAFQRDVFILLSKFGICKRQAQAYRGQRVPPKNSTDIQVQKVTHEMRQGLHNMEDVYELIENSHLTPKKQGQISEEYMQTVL
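Competitive HTRF cAMP read-out (cryptate anti-cAMP antibody, cAMP-d2; 30 min, room temperature) in freshly harvested TSHR cells. Compounds added before TSH at EC80 (4nM final), followed by 2 hours' incubation at 37 deg C.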
gsp antagonist – gsp mutant antagonism | gsp-mutant cells, cAMP HTRF, 30 min | Potency, µM (top dose mostly 76.9 µM), for the others: at the top dose activity change, negative = inhibition, hits mostly inhibitors | hit rate 0.4% among 340,000; calls by dose curve; cell line not stated here;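 further: intracellular cAMP measured with PDE inhibitor Ro 20-1724 present during compound exposure; potency means the concentration at half of the fitted maximal effect; on the % scale 0 is the no-effect control and ±100 the full control effect; nearly all actives have a fitted effect of over 65% in size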
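Cells, 2000/well, grown 16–24 h in DMEM 10% FBS with 0.5 mg/ml G418, then compounds plus […] (300 uM addition stock), 30 min at 37C. cAMP read by HTRF (cAMP-d2 and anti-cAMP antibody-K in lysis buffer) after 30 min RT.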
gsp agonist – activates gsp, the McCune-Albright syndrome mutation | Potency, µM (top dose mostly 76.9 µM), for inactives: at the highest dose activation (cAMP increase), most hits filed as activators | hit rate 0.13% among 340,000 | gsp mutant cells, cAMP HTRF, 30 min; active means well fitted activation curve with a large enough effect; inconclusive means small, poorly fitted or top-dose-only effect, or another doubt; inactive means no such curve, though single readings can be large or run the other way; cell line not stated here;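 further: phosphodiesterase inhibitor Ro 20-1724 added with compounds to block cAMP breakdown; potency means the concentration at half of the fitted maximal effect; nearly all actives have a fitted effect of over 60% in size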
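Cells stably selected in G418 were plated at 2000/well, grown 16-24 hr, then given compounds in DMSO with the PDE inhibitor […] (300 uM solution added) for 30 min at 37C; cAMP was read by HTRF.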
ASM inhibitor – inhibitors of human secretory acid sphingomyelinase | placental ASM, HMU-PC fluorogenic substrate, 60 min | Potency, µM (highest dose often 57.5 µM), inactives show at the top dose activity change, negative = inhibition, hits mostly inhibitors | hit rate 0.006% among 340,000; active means well fitted inhibition curve with a large enough effect; inconclusive means small, poorly fitted or top-dose-only effect; inactive means no such curve, though single readings can be large or run the other way; further: potency means the concentration at half of the fitted maximal effect
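Steps: dispense placental human ASM, pin compound, wait 10 min at room temperature, add HMU-PC0 substrate at 9 uM final, incubate 60 min at 37 °C, add stop solution raising pH to 10, read fluorescence.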
Numbers without * were called inactive; i = inactive; ? = inconclusive; / = no result shown; [ ] = another dose, or the depositor's remark.

SMILES	TSHR antagonist	gsp antagonist	gsp agonist	ASM inhibitor
CCN(CC)c1ccc(C=C(c2nnnn2-c2ccc(C)cc2)c2nnnn2-c2ccc(C)cc2)cc1	-4	-8%	9%	-1%
Cc1cc(NC(=O)CSc2ccc3nnc(-c4ccccn4)n3n2)no1	16	6%	6.3µM*	11%
FC(F)(F)Oc1ccc(NC(=S)Nc2ccccc2N2CCOCC2)cc1	-2	-8%	11%	-1%
Cc1cc(C=O)c(C)n1-c1ccc(NC2CCCC2)c([N+](=O)[O-])c1	-100*	-12%	1%[15.4 µM]	-14%
CCCN(CC(=O)Nc1cccc(Br)c1)CC(=O)Nc1ccc(F)c(F)c1F	-41	50µM*	?	?
Cc1cc2c(s1)c(C#N)c(C(=O)NCc1ccccc1F)n2C	19	/	/	/
O=C1C=CC(=O)N1Cc1ccncc1	/	1%	7%	12%
CC(C)C(NC(=O)Cc1ccccc1)C(=O)N1CCN(c2cccc(Cl)c2)CC1 (stereo unspecified)	-45	28µM*	10%	2%
N=C(N)SCCc1ccc(CCSC(=N)N)cc1	-25	/	/	/
Cc1ccc(C)c(S(=O)(=O)C(C#N)c2nc3ccccc3nc2N2CCOCC2)c1 (stereo unspecified)	-3	25µM*	22%	14%
O=C(Nc1nc2ccccc2s1)c1ccc(OCC2CCCO2)cc1 (stereo unspecified)	-23	32µM*	12%	-17%
Cc1cccc(-c2nc3c(c(SCC(=O)N4CCOCC4)n2)Cc2c(CO)cnc(C)c2O3)c1	2	40µM*	0%	-1%
COc1ccc(/C=C2\CCCC3C2=NN(C(=O)CSc2ncn[nH]2)C3c2ccc(OC)cc2)cc1 (stereo unspecified)	-7	?	-5%[15.4 µM]	-17%
COc1ccccc1N1CCN(C(=O)c2cccc(S(=O)(=O)N3c4ccccc4CC3C)c2)CC1 (stereo unspecified)	/	32µM*	11%	-3%
COc1ccc(C)cc1NS(=O)(=O)c1cc(C)ccc1C	-8	4%	?	-3%
O=C(c1ccccc1)c1ccc(N2CCN(C(=O)c3cccc(F)c3F)CC2)c(F)c1	?	40µM*	?	1%
COC(=O)CN(c1ccc(C)cc1)S(=O)(=O)c1ccc2c(c1)n(C)c(=O)c(=O)n2C	-96*	-8%	6%	0%
Cc1ccc(-n2nnnc2SCC(=O)NCC2(N3CCOCC3)CCCCC2)c(C)c1	-8	-13%	-28%	0%
Cc1ccc(OCCn2c(C)c(/C=N/n3cnnc3)c3ccccc32)cc1	1	8%	-20%	-8%
COc1cc(C2OC(=O)c3c2ccc(OC)c3OC)ccc1O (stereo unspecified)	29	/	/	/
CC1(C(=O)N/N=C/c2ccc3c(c2)OCO3)CC1(Br)Br (stereo unspecified)	-12	-8%	1%	-1%
CCNc1nc(C)c2cc(Br)c(=O)n(CC)c2n1	10	8%	20µM*	i
COc1ccc(-c2nn(-c3ccccc3)cc2/C=N/NC(=O)c2ccc3c(c2)OCO3)cc1	-12	/	/	/
O=C(C1CCC(CNS(=O)(=O)c2cccs2)CC1)N1CCN(c2ccc(F)cc2)CC1 (stereo unspecified)	-9	35µM*	22%	-6%
O=C(CN1C(=O)c2ccccc2C1=O)NCC1CCCO1 (stereo unspecified)	5	13%	?	7%
SMILES	TSHR antagonist	gsp antagonist	gsp agonist	ASM inhibitor
Cc1nc2c(cnn2-c2ccccc2Cl)c(=O)n1-c1ccc(C(C)C)cc1	-3	35µM*	-35%	-1%
COc1ccc(NC(=O)COC(=O)CN2C(=O)C3CCCCC3C2=O)cc1OC (stereo unspecified)	14	-7%	3%	-3%
CC(C)(C)SCCNC(=O)CN(c1ccccc1)S(=O)(=O)c1ccc(F)cc1	-5	8%	-5%[15.4 µM]	-5%
COc1ccc([C@H]2CC(=O)C=C(c3ccc(CNC(=O)OC(C)(C)C)cc3)C2)cc1	-32	35µM*	10%	-2%
CC(C)CN(C)C(=O)CCc1nnc(Cc2cccc(C(F)(F)F)c2)o1	4	-2%	7%	-1%
COc1ccc(NC(=O)Cn2nnc(C(=O)NCc3cccs3)c2N)c(OC)c1	-132*	9%	?	-2%
OC1(c2cccc(C(F)(F)F)c2)CCN(c2ncnc3c2[nH]c2ccc(F)cc23)CC1	/	25µM*	-27%	256%
NC(=O)CC[C@H](NC(=O)c1ccc(F)cc1)C(=O)OCC(=O)Nc1ccc(N2CCOCC2)cc1	-1	14%	-2%	2%
COc1ccc(-c2c3c([nH]c(=S)c2C#N)CCC3)cc1	12	17%	4.5µM*	0%
CC(C)Cn1c(N)c(C(=O)COC(=O)c2cnc(Cl)c(Cl)c2)c(=O)n(C)c1=O	-2	35µM*	-40%	-10%
CCc1ccccc1NC(=O)CN(C)C(=O)COC(=O)c1ccco1	2	18%	-6%	1%
COc1ccc(N2CCN(C(=O)[C@H](C)NC(=O)c3ccccc3Cl)CC2)cc1	-99*	4%	14%	1%
COc1ccc(NC(=O)c2nc[nH]c2C(=O)N[C@@H](C)C(=O)OC(C)(C)C)cc1	-13	3%	13µM*	-8%
Fc1cccc(NC(=S)NCc2ccccc2Cl)c1	-5	-16%	-6%[15.4 µM]	-2%
Cc1ccc(-c2nnc3ccc(SCC(=O)NCc4ccco4)nn23)cc1	-2	0%	34%	7%
Cn1ccc2cc(-c3ccc4ncnc(NCc5cccnc5)c4c3)ccc21	0	/	/	/
CC(C)NC(=O)COc1coc(CN2CCN(c3ccccc3F)CC2)cc1=O	-124*	-1%	-12%	-3%
O=C(c1ccc(N2CCN(C(=O)c3ccc(F)cc3F)CC2)cc1)c1cccc(F)c1	-45	35µM*	-1%	0%
O=C(c1ccccc1)c1coc(-c2ccccc2)c1	/	-6%	0%	8%
CCC(=O)Nc1ccc(N2CCCCC2)c(C(=O)Nc2ccccc2C)c1	-8	-20%	?	-3%
COCC(=O)Nc1ccc2c(c1)[C@@H]1C[C@H](CC(=O)NCc3cccc(F)c3)O[C@@H](CO)[C@@H]1O2	/	/	-53%	/
COc1ccc(-n2c(=S)[nH]c3cc(C(=O)Nc4ccc(F)cc4)ccc3c2=O)c(OC)c1	-6	40µM*	5%	-13%
CCOc1ccc(N(CC(=O)OC)S(=O)(=O)c2ccc3c(c2)n(C)c(=O)c(=O)n3C)cc1	12	-7%	-5%	-1%
COc1cccc(NC(=O)C2CCN(S(=O)(=O)c3ccc4c(c3)CC(C)N4C(C)=O)CC2)c1 (stereo unspecified)	-3	?	?	-2%
CCOC(=O)N1CCN(C(=O)c2ccc3c(c2)NC(=O)/C(=C\c2ccc(OC)c(OC)c2)S3)CC1	-133*	0%	11%	-2%
Cc1nc2ccccc2c2oc(C(=O)NCC3COc4ccccc4O3)cc12 (stereo unspecified)	-28	40µM*	?	-29%
